From PubChem BioAssay (NCATS)
Values without a mark were called inactive. Results filed as inconclusive are left out. Entries that show only a call come without a potency. Active and inactive are the calls of the source. Unless noted, calls follow the shape of the dose curve; as a rule, active = well fitted curve in the direction sought with a large enough effect; inconclusive = small, poorly fitted or top-dose-only effect, or another doubt; inactive = no such curve, though single readings can be large; an effect the other way counts as inactive or inconclusive.

Experiments:
[1] = molecular target: Lysosomal acid glucosylceramidase (Homo sapiens) (UniProt P04062); test: Glucocerebrosidase-p2 (AID 348; in the data active = potency below about 10 µM; also: potency is read from the fitted curve at half-maximal effect); conditions: purified GBA, blue fluorogenic substrate, 40 min
Sequence of Lysosomal acid glucosylceramidase (Homo sapiens) (P04062 whole entry, looked up): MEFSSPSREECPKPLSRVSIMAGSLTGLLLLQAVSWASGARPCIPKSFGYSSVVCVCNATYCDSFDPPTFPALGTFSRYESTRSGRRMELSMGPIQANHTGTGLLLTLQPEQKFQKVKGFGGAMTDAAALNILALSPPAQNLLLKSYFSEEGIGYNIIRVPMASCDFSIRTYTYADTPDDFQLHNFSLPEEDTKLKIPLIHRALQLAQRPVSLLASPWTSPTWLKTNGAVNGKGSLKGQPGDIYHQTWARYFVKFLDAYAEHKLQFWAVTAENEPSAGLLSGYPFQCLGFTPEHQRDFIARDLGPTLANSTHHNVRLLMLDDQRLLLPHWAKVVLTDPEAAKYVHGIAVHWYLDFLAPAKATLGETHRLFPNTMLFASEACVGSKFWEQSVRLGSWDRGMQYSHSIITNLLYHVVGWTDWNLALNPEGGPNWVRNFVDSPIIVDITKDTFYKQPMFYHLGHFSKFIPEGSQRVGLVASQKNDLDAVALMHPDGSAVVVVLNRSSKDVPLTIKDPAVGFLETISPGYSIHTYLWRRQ
Procedure, shortened: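 Normal human glucocerebrosidase (0.2 nM) with blue fluorogenic substrate (80 uM final) in citrate/phosphate pH 5.9 with 10mM sodium taurocholate, 0.01% tween-20; 40 min RT, NaOH/glycine stop; fluorescence Ex 365/Em 440; AC50 from a titration from 0.6 nM upwards.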

[2] = AP1 Signaling Pathway (AID 357; active = well fitted curve in either direction with a large enough effect, not every such curve was filed as active); conditions: ME-180 AP-1-bla reporter, EGF-induced, beta-lactamase ratio, 5 h; at 7.69 µM (top of the series) unless noted
Procedure, shortened: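 AP-1-bla ME-180 cells with beta-lactamase reporter under AP-1 response element, stimulated with EC50 EGF; compounds titrated, 5 hours at 37 degrees Celsius. CCF4 read at 460/530 nm ratio; positive and negative modulators judged by AC50.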

[3] = molecular target: Cytochrome P450 1A2 (Homo sapiens) (UniProt P05177); test: p450-cyp1a2 (AID 410; calls by dose curve; also: potency is read from the fitted curve at half-maximal effect); conditions: recombinant CYP1A2, luciferin-ME demethylation, luminescence; series mostly up to 57 µM
Sequence of Cytochrome P450 1A2 (Homo sapiens) (P05177 whole entry, looked up): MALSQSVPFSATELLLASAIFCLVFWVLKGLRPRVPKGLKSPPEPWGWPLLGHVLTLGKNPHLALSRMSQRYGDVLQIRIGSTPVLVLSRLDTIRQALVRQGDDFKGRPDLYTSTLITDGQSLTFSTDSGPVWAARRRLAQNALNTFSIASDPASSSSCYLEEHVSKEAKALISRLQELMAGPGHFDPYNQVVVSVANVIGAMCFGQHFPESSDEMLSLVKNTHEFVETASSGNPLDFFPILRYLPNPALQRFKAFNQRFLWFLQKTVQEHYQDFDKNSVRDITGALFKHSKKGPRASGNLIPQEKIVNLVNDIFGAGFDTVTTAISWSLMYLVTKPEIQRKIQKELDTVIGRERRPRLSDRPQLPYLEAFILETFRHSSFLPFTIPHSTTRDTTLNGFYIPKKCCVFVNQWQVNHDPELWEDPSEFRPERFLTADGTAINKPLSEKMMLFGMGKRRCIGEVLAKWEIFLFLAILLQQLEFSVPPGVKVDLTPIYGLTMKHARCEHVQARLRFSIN
Procedure, shortened: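 O-Demethylation of luciferin 6' methyl ether by human CYP1A2 is monitored as luciferase luminescence. Substrate sits at Km (100uM); enzyme is 20nM. Values are scaled to 57 uM furafylline as maximal inhibition.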

[4] = NFAT Signaling Pathway (AID 444; active = well fitted curve in either direction with a large enough effect, not every such curve was filed as active;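 also: carbachol stimulus at about its EC50 of 1 µM final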); conditions: Jurkat NFAT-bla M1, carbachol, beta-lactamase ratio, 5 h; at 7.69 µM (top of the series) unless noted
Procedure, shortened: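 Read-out: CCF4 FRET ratio (460 nm/530 nm) after 1 h RT dye loading, used for %activity and AC50 from titration series. Cells: Jurkat NFAT-β-lactamase/M1 line, treated with compound plus 1 uM carbachol for 5 h, 37 °C.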

[5] = Stat Signaling Pathway (AID 446; active = well fitted curve in either direction with a large enough effect, not every such curve was filed as active;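 also: ME-180 cervical cancer cells given 40 pM IL-6 alongside compound; SIE-controlled beta-lactamase reporter measured as 460/530 nm FRET emission ratio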); conditions: ME-180 (cervical carcinoma) SIE beta-lactamase reporter, IL-6 stimulated, 5 h; at 7.69 µM (top of the series) unless noted
Procedure, shortened: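 Normalization used AC90 stimulation (300 pM IL-6) and AC90 inhibition (125 nM pan-JAK inhibitor at 40 pM IL-6). The underlying signal is SIE-driven beta-lactamase in ME-180 cells after 5 h IL-6 exposure with compound.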

[6] = molecular target: Glucocorticoid receptor (Homo sapiens) (UniProt P04150); test: GR-GFP Redistribution (AID 450;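 active = compounds whose dose series gives a full or clear partial fitted curve of increased nuclear translocation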; also: potency is read from the fitted curve at half-maximal effect); conditions: U2OS GR-GFP nuclear translocation, laser cytometry, 2 h
Sequence of Glucocorticoid receptor (Homo sapiens) (P04150 whole entry, looked up, the tested form may be a part): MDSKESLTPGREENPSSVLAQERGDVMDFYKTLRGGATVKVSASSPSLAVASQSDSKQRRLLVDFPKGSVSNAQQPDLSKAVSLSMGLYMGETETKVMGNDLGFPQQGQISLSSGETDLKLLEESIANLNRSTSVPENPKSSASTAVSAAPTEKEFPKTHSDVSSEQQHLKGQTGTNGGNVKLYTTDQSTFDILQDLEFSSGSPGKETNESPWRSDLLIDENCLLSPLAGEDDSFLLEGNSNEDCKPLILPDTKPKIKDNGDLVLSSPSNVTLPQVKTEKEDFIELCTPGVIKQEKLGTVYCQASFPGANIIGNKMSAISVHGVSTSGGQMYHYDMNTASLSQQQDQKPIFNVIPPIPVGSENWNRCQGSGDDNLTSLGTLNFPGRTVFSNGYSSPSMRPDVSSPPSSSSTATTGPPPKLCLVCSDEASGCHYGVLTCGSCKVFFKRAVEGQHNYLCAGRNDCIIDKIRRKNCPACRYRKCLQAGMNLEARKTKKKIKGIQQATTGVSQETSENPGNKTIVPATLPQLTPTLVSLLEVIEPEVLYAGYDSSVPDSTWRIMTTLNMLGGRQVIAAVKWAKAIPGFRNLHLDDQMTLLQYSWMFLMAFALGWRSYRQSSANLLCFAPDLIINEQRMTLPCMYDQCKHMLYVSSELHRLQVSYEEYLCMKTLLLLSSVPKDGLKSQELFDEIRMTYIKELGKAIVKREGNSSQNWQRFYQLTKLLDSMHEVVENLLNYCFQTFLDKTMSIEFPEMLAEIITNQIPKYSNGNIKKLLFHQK

[7] = molecular target: Glucocorticoid receptor (Homo sapiens) (UniProt P04150); test: GR-EFC Redistribution (AID 451; calls by dose curve; also: potency is read from the fitted curve at half-maximal effect); conditions: CHO-K1 GR-EFC translocation, beta-gal luminescence, 2 h
Procedure, shortened: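 Translocation of GR-ED fusion to nuclear EA restores b-gal, read by luminescence after 1 h room-temperature detection. Engineered CHO-K1 biosensor cells, 1,000/well, exposed 2 h at 37 C to titrations up to 46 uM final.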

[8] = molecular target: Mitogen-activated protein kinase 10 (Mus musculus) (UniProt Q61831); test: JNK3 AlphaScreen Assay (AID 530; active = well fitted curve in either direction with a large enough effect, not every such curve was filed as active;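 also: kinase came from lysate of stimulated human HepG2 cells; signal reports phosphorylation of biotinylated GST-cJun 1-79 at Ser73 with 10 µM ATP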); conditions: JNK3 lysate, c-Jun phosphorylation; series mostly up to 57.1 µM
Procedure, shortened: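 qHTS titrations with 15 min compound pre-incubation before adding ATP (10 uM final). Read-out: AlphaScreen of Ser73-phosphorylated biotin-GST-cJun using HepG2 lysate JNK3 activated by IL-1β and TNFα.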

[9] = molecular target: Cytochrome P450 3A4 (Homo sapiens) (UniProt P08684); test: qHTS Assay for Inhibitors and Substrates of Cytochrome P450 3A4 (AID 884); conditions: recombinant CYP3A4, Luciferin-PPXE luminescence; series mostly up to 57.1 µM; also: potency is read from the fitted curve at half-maximal effect; nearly all actives have a fitted effect of over 50% in size
Sequence of Cytochrome P450 3A4 (Homo sapiens) (P08684 whole entry, looked up): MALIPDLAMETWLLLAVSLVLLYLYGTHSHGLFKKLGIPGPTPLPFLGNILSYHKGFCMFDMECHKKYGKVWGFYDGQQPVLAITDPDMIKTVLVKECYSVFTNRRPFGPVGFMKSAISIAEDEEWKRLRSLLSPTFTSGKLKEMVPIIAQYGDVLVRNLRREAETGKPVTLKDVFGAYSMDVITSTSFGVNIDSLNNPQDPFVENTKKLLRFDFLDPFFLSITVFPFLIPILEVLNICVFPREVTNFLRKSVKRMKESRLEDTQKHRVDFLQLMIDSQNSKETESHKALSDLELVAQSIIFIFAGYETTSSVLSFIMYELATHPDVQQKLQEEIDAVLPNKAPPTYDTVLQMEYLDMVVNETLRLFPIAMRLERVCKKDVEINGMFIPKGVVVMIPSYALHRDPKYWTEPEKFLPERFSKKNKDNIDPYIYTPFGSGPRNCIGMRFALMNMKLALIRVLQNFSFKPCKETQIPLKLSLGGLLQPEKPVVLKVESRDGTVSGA
Procedure, shortened: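 Luminescent readout of luciferin produced by CYP3A4 (20 nM) dealkylation of Luciferin-PPXE, 25 uM (its KM). NADPH-driven reaction ran 60 min at RT after 10 min compound preincubation; data scaled to 57 uM ketoconazole as 100% inhibition.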

[10] = molecular target: Cytochrome P450 3A4 (Homo sapiens) (UniProt P08684); test: qHTS Assay for Activators of Cytochrome P450 3A4 (AID 885); conditions: recombinant CYP3A4, Luciferin-PPXE luminescence, 60 min; series mostly up to 57.1 µM; also: nearly all actives have a fitted effect of over 65% in size
Procedure, shortened: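 Human CYP3A4 dealkylates Luciferin-PPXE to luciferin, which luciferase detection converts to light. Substrate was at its KM (25uM), buffer 200mM KPO4, reaction 60 min at RT.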

[11] = molecular target: Dual specificity protein kinase CLK4 (Homo sapiens) (UniProt Q9HAZ1); test: qHTS Assay for Inhibitors of CDC-like Kinase 4 (Kinase-Glo Assay) (AID 1770); conditions: recombinant Clk4, Kinase-Glo ATP depletion luminescence; series mostly up to 66.7 µM; also: nearly all actives have a fitted effect of over 65% in size
Sequence of Dual specificity protein kinase CLK4 (Homo sapiens) (Q9HAZ1 whole entry, looked up): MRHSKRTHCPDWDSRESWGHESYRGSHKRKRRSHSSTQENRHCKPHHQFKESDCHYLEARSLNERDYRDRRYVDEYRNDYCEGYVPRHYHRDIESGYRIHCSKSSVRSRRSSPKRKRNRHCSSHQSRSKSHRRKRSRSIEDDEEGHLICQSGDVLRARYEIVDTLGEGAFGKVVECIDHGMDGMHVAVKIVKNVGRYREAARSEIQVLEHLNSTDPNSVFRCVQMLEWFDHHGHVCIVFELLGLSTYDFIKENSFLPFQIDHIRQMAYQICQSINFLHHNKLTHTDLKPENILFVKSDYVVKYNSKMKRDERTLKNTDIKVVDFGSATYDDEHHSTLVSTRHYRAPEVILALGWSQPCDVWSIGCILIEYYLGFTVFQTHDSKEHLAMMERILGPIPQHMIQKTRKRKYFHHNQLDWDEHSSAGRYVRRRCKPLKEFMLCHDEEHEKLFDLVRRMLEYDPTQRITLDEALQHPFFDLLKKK
Procedure, shortened: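 Inhibition was judged from remaining ATP, measured by Ultra-Glo luciferase bioluminescence after Clk4 (25 nM) had acted on RS peptide at 1 uM ATP for 4.5 hours, room temperature.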

[12] = molecular target: Dual specificity protein kinase CLK4 (Homo sapiens) (UniProt Q9HAZ1); test: qHTS Assay for Inhibitors of CDC-like Kinase 4 (ADP-Glo Assay) (AID 1771); conditions: recombinant CLK4, ADP-Glo luminescence; series mostly up to 80 µM; also: nearly all actives have a fitted effect of over 70% in size
Procedure, shortened: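 Compounds are pin-transferred onto substrate mix (100 uM RS peptide, 1 uM ATP), then 25 nM Clk4 is added. After 1 hr at room temperature, ADP-Glo reagent runs 45 min, detection reagent 30 min, then luminescence is read.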

[13] = molecular target: Dual specificity protein kinase CLK4 (Homo sapiens) (UniProt Q9HAZ1); test: qHTS Assay for Inhibitors of CDC-like Kinase 4 (ADP-FP Assay) (AID 1795); conditions: Transcreener ADP fluorescence polarization; series mostly up to 50 µM;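 also: recombinant human CLK4 phosphorylating RS repeat peptide at 1 µM ATP; nearly all actives have a fitted effect of over 60% in size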
Procedure, shortened: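 Inhibition of ADP formation by 6.25 nM Clk4 is measured using 1 uM ATP and 100 uM RS repeat peptide over one hour. Produced ADP displaces a fluorescent tracer from antibody, lowering polarization.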

[14] = molecular target: Ubiquitin carboxyl-terminal hydrolase 1 (Homo sapiens) (UniProt O94782); test: Inhibitors of USP1/UAF1: Pilot qHTS (AID 504865); conditions: purified USP1/UAF1, Ub-rhodamine cleavage fluorescence; series mostly up to 54.9 µM;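 also: rhodamine fluorescence freed from ubiquitin-rhodamine substrate followed over time; top concentration of the series differs between compounds; nearly all actives have a fitted effect of over 35% in size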
Sequence of Ubiquitin carboxyl-terminal hydrolase 1 (Homo sapiens) (O94782 whole entry, looked up): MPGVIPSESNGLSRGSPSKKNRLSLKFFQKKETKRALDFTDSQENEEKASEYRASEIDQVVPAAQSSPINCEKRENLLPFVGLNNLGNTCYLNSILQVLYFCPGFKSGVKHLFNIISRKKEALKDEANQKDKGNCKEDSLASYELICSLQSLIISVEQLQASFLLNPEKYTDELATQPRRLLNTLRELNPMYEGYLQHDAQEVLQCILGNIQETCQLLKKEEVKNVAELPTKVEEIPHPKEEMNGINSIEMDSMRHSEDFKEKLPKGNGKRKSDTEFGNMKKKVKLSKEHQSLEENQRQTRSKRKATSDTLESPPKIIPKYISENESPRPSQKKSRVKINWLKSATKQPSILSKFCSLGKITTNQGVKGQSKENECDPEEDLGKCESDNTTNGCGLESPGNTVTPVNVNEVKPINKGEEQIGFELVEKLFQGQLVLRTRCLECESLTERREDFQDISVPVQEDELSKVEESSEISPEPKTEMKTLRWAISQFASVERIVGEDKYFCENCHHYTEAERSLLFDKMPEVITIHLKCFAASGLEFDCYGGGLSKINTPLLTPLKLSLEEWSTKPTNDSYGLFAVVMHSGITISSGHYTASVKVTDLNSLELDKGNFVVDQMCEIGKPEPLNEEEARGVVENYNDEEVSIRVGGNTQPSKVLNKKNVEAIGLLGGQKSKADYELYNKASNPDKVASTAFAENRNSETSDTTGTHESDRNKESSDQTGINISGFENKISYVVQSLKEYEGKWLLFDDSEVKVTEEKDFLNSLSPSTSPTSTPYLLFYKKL
Procedure, shortened: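 Kinetic fluorescence assay: 1nM USP1/UAF1, 15 min compound preincubation, then 150nM Ub-Rho; 480/540 nm.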

[15] = Primary qHTS for small molecule stabilizers of the endoplasmic reticulum resident proteome: Secreted ER Calcium Modulated Protein (SERCaMP) assay (AID 1508630); conditions: SH-SY5Y GLuc-SERCaMP (Gaussia luciferase released on ER calcium loss) secretion, thapsigargin, luminescence; series mostly up to 38.4 µM
Procedure, shortened: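 The SH-SY5Y reporter protocol was run at 3 concentrations up to 38.3 uM (primary) or 11 concentrations (follow-up): 16 h compound, 100 nM thapsigargin for 4 h, then extracellular luciferase luminescence.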

[16] = molecular target: Cytochrome P450 2C9 (Homo sapiens) (UniProt P11712); test: qHTS Assay for Inhibitors and Substrates of Cytochrome P450 2C9 (AID 883); conditions: recombinant CYP2C9, luciferin-H luminescence, 60 min; series mostly up to 57.1 µM; also: potency is read from the fitted curve at half-maximal effect; nearly all actives have a fitted effect of over 60% in size
Sequence of Cytochrome P450 2C9 (Homo sapiens) (P11712 whole entry, looked up): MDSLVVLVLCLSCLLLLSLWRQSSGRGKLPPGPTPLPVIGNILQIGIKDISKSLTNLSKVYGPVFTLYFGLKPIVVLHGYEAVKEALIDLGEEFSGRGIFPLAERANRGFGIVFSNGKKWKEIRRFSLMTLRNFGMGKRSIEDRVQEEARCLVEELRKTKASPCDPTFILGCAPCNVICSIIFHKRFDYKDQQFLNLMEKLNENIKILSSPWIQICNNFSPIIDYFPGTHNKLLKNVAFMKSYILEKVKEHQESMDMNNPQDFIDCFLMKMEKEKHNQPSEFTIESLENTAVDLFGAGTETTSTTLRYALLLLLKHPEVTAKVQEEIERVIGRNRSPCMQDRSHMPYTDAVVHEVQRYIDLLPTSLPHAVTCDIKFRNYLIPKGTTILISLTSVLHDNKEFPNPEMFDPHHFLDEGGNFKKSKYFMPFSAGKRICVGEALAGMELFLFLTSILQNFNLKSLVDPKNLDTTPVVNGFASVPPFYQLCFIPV
Procedure, shortened: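 Luminescent read-out of deoxyluciferin hydroxylation, normalized to 57uM sulphaphenazole (AC100). Reaction: 10nM enzyme, 100uM Luciferin-H (equal to KM), 25mM KPO4, 10 min compound preincubation, then 60 min with NADPH regeneration, both at 37C.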

[17] = molecular target: 3',5'-cyclic-AMP phosphodiesterase 4B (Homo sapiens) (UniProt Q07343); test: qHTS Assay for Inhibitors of PDE-IV (AID 607; active = well fitted activation curve with a large enough effect in the main read-out, with a control signal flat, not every such curve was filed as active); conditions: HEK293 ACTOne CNG channel cells, membrane potential fluorescence; series mostly up to 22.9 µM
Sequence of 3',5'-cyclic-AMP phosphodiesterase 4B (Homo sapiens) (Q07343 whole entry, looked up): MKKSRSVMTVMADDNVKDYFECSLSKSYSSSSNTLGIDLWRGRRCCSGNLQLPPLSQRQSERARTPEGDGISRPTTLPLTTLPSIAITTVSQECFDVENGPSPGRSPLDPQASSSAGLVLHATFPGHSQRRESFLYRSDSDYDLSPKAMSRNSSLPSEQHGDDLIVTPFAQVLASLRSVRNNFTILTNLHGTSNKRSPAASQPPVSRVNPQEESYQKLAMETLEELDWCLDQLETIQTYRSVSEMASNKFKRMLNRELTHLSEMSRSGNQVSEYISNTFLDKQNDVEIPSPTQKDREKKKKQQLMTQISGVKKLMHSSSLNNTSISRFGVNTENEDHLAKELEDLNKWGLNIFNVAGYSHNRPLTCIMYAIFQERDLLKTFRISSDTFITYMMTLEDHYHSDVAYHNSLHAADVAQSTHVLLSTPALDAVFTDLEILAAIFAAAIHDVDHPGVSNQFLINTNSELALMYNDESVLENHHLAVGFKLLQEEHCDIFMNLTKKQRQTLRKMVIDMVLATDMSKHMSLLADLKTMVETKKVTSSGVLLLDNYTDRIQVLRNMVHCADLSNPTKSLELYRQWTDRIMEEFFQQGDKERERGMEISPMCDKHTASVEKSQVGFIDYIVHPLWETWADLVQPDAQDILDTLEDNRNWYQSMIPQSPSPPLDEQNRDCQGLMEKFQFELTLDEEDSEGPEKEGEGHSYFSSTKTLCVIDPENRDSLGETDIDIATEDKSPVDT
Procedure, shortened: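 HEK293 ACTOne cells with CNG channel (1000/well), endogenous PDE4; membrane potential dye, compounds up to 22.9 uM final. Fluorescence Ex 535/Em 590; RO 20-1724 (100 uM final) as reference.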

SMILES	Potency [1] [µM]	activity change, negative = inhibition [2] [%]	Potency [3]	activity change, negative = inhibition [4] [%]	activity, negative = inhibition [5] [%]	Potency [6] [µM]	Potency [7] [µM]	Potency [8]	Potency [9]	Potency [10]	Potency [11]	Potency [12]	Potency [13]	Potency [14]	outcome [15]	Potency [16]	Potency [17]
COc1ccc(CNc2ccnc(-c3ccc(C(=O)N(C)C)cc3)n2)c(OC)c1	> 11.4	-20	12.6 µM (active)	-8.82	-4.52	> 46	> 46	inactive	3.98 µM (active)	inactive	inactive	inactive	inactive	inactive	inactive		
O=c1c(-c2cccc(Cl)c2)nc2cncnc2n1Cc1ccccc1	> 11.4	-3.36	1 µM (active)	-0.741	-3.65	> 9.22	> 46	inactive			inactive	inactive	inactive	inactive	inactive	1.26 µM (active)	
N#CCCn1c(=O)c(-c2cc(F)cc(F)c2)nc2cnc(N3CCOCC3)nc21	> 11.4	2.2	3.16 µM (active)	20.1	12.6	> 9.22	> 46	inactive		inactive	inactive	inactive	inactive	inactive	inactive		inactive
COc1ncc2nc(C)c(=O)n(-c3ccccc3)c2n1	> 11.4	-2.25	5.01 µM (active)	2.66	-8.97	> 9.22	> 46	inactive		inactive	inactive	inactive	inactive	inactive	inactive		inactive
Cn1c(=O)c(-c2ccc(F)c(F)c2)nc2cncnc21	> 11.4	10	0.158 µM (active)	-5.02	-7.37	> 9.22	> 46	inactive		inactive	inactive	inactive	inactive	inactive	inactive		inactive
COc1ccc(-n2c(=O)c(-c3cccc(Cl)c3)nc3cncnc32)cc1	> 11.4	-20.5	1 µM (active)	-14.1	-4.36	> 9.22	> 46	inactive		inactive	inactive	inactive	inactive	inactive	inactive		inactive
